# Results published in PubChem BioAssay (EPA / NIEHS).
# Values joined by “and” are separate entries in the source; they are usually repeats but may differ in a detail not shown here. Equal entries are not always repeated. Some structures have more than one record in an assay (separate samples or runs), and their calls can disagree. Active and inactive are the calls of the source. How the source made its calls: active means hit-call score of the fitted dose curve at least 0.9, where 1 is the maximum; inactive means score below 0.9.
# Read-out: Plasminogen activator inhibitor-1 (PAI1), SERPINE1 (gene 5054)
# Test: BSK_CASM3C_PAI1: BioMAP Diversity Plus: CASM3C Assay for Plasminogen activator inhibitor-1 (PAI1) Biomarker Activity (AID 2284284);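 further: PAI-1 protein level measured by ELISA 24 h after dosing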
# Details: primary human coronary artery smooth muscle cells
Compound,outcome,AC50
C=C(C)C(=O)OCCC(F)(F)C(F)(F)C(F)(F)C(F)(F)C(F)(F)C(F)(F)F,inactive,
OCCC(F)(F)C(F)(F)C(F)(F)C(F)(F)C(F)(F)C(F)(F)F,inactive,
NCC(F)(F)C(F)(F)C(F)(F)C(F)(F)C(F)(F)C(F)(F)C(F)(F)F,inactive,
OCCC(F)(F)C(F)(F)C(F)(F)C(F)(F)C(F)(F)C(F)(F)C(F)(F)C(F)(F)F,,44.5 µM (active) and 41 µM (active)
C[C@@H]1C[C@H]2[C@@H]3CCC4=CC(=O)C=C[C@]4(C)[C@@]3(F)[C@@H](O)C[C@]2(C)[C@@]1(O)C(=O)COP(=O)(O)O,inactive,

# Read-out: Monocyte Chemoattractant Protein-1 (MCP1), CCL2 (gene 6347)
# Test: BSK_hDFCGF_MCP1: BioMAP Diversity Plus: hDFCGF Assay for Monocyte Chemoattractant Protein-1 (MCP1) Biomarker Activity (AID 2284285)
# Details: primary human foreskin fibroblasts
# Protocol: BSK_hDFCGF is a cell-based, multiplexed-readout assay that uses foreskin fibroblast, a human skin primary cell, with measurements taken at 24 hours after chemical dosing in a 96-well plate.BSK_hDFCGF_MCP1 is an assay component measured in the BSK_hDFCGF assay. It measures MCP-1 antibody related to regulation of gene expression using ELISA technology.Data from the assay component BSK_hDFCGF_MCP1 was analyzed at the endpoint, BSK_hDFCGF_MCP1, in the positive analysis fitting direction relative to DMSO as the negative control and baseline of activity. Using a type of binding reporter, gain or loss-of-signal activity can be used to understand protein changes. To generalize the intended target to other relatable targets, this assay endpoint is annotated to the 'cytokine' intended target family, where the subfamily is 'chemotactic factor'.
# The levels of cell surface (or secreted, indicated by the prefix "s") biomarker endpoints were measured by ELISA. Overt cytotoxicity to cells in confluent adherent cultures (all systems other than the BT system) was assessed by measuring total protein levels using sulforhodamine B (SRB) staining in parallel cultures at the time of biomarker measurements, indicated as SRB endpoints. For proliferation assays for adherent cell types, individual cell types are cultured at sub-confluence and relative cell numbers quantified by SRB staining at time points optimized for each system (48 h: 3C and CASM3C systems; 72 h: BT and HDF3CGF systems; 96 h: SAg system). SRB was performed by staining cells with 0.1% SRB after fixation with 10% TCA and reading wells at 560 nm.Viability and proliferation of PBMC (T cells) was quantified by Alamar Blue reduction for the SAg and BT systems. For PBMC viability (referred to as PBMC Cytotoxicity within the assay endpoint names), cells were plated (75,000/well in a 96-well plate) and then chemical samples added for 1 h before addition of activators, SEB and TSST-1 (20 ng/mL final concentration each). Cells were incubated for 90 h. Then, Alamar Blue (20 uL/well) (Invitrogen, Cat DAL1100) was added for 6 h, and the plates were read with a fluorescence microplate reader at 546/580 nm (excitation/emission). For PBMC proliferation, cells were plated and activated as above but incubated for only 16 h prior to addition of Alamar Blue. Plates were read after 6 h.
Compound,outcome,AC50
C=C(C)C(=O)OCCC(F)(F)C(F)(F)C(F)(F)C(F)(F)C(F)(F)C(F)(F)F,inactive,
OCCC(F)(F)C(F)(F)C(F)(F)C(F)(F)C(F)(F)C(F)(F)F,,49.6 µM (active) and 54.3 µM (active)
NCC(F)(F)C(F)(F)C(F)(F)C(F)(F)C(F)(F)C(F)(F)C(F)(F)F,inactive,
FC(F)(I)C(F)(F)C(F)(F)C(F)(F)C(F)(F)C(F)(F)I,,5.13 µM (active) [middle of 5 runs]
OCCC(F)(F)C(F)(F)C(F)(F)C(F)(F)C(F)(F)C(F)(F)C(F)(F)C(F)(F)F,,17.1 µM (active) and 11.3 µM (active)
C[C@@H]1C[C@H]2[C@@H]3CCC4=CC(=O)C=C[C@]4(C)[C@@]3(F)[C@@H](O)C[C@]2(C)[C@@]1(O)C(=O)COP(=O)(O)O,inactive,

# Read-out: Vascular cell adhesion molecule 1 (VCAM1), VCAM1 (gene 7412)
# Test: BSK_IMphg_VCAM1: BioMAP Diversity Plus: IMphg Assay for Vascular cell adhesion molecule 1 (VCAM1) Biomarker Activity (AID 2284286)
# Details: primary human endothelial cells with macrophages
# Procedure, shortened: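 ELISA read-out of VCAM-1 on venular endothelial cell/macrophage co-cultures at 24 h post-treatment, with DMSO as baseline and positive-direction fitting. Parallel sulforhodamine B total-protein staining (560 nm) served as the overt cytotoxicity measure.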
Compound,outcome,AC50
C=C(C)C(=O)OCCC(F)(F)C(F)(F)C(F)(F)C(F)(F)C(F)(F)C(F)(F)F,inactive,
OCCC(F)(F)C(F)(F)C(F)(F)C(F)(F)C(F)(F)C(F)(F)F,inactive,
NCC(F)(F)C(F)(F)C(F)(F)C(F)(F)C(F)(F)C(F)(F)C(F)(F)F,inactive,
FC(F)(I)C(F)(F)C(F)(F)C(F)(F)C(F)(F)C(F)(F)I,,43.1 µM (active) [middle of 5 runs]
OCCC(F)(F)C(F)(F)C(F)(F)C(F)(F)C(F)(F)C(F)(F)C(F)(F)C(F)(F)F,,45.5 µM (active) and 44.5 µM (active)
C[C@@H]1C[C@H]2[C@@H]3CCC4=CC(=O)C=C[C@]4(C)[C@@]3(F)[C@@H](O)C[C@]2(C)[C@@]1(O)C(=O)COP(=O)(O)O,inactive,3.41 µM (active)

# Read-out: Intercellular Adhesion Molecule 1 (ICAM1), ICAM1 (gene 3383)
# Test: BSK_hDFCGF_ICAM1: BioMAP Diversity Plus: hDFCGF Assay for Intercellular Adhesion Molecule 1 (ICAM1) Biomarker Activity (AID 2284287)
# Details: primary human foreskin fibroblasts
# Procedure, shortened: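 ICAM-1 ELISA readout 24 h after dosing, DMSO as baseline, in human dermal foreskin fibroblast cultures. Cytotoxicity checked in parallel wells by SRB staining (0.1% SRB, 10% TCA fixation, 560 nm).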
Compound,outcome,AC50
C=C(C)C(=O)OCCC(F)(F)C(F)(F)C(F)(F)C(F)(F)C(F)(F)C(F)(F)F,inactive,
OCCC(F)(F)C(F)(F)C(F)(F)C(F)(F)C(F)(F)C(F)(F)F,,44 µM (active) and 54 µM (active)
NCC(F)(F)C(F)(F)C(F)(F)C(F)(F)C(F)(F)C(F)(F)C(F)(F)F,inactive,
FC(F)(I)C(F)(F)C(F)(F)C(F)(F)C(F)(F)C(F)(F)I,,5.98 µM (active) [middle of 5 runs]
OCCC(F)(F)C(F)(F)C(F)(F)C(F)(F)C(F)(F)C(F)(F)C(F)(F)C(F)(F)F,,18.1 µM (active) and 18.3 µM (active)
C[C@@H]1C[C@H]2[C@@H]3CCC4=CC(=O)C=C[C@]4(C)[C@@]3(F)[C@@H](O)C[C@]2(C)[C@@]1(O)C(=O)COP(=O)(O)O,inactive,

# Read-out: CD40, CD40 (gene 958)
# Test: BSK_IMphg_CD40: BioMAP Diversity Plus: IMphg Assay for CD40 Biomarker Activity (AID 2284288)
# Details: primary human endothelial cells with macrophages
# Procedure, shortened: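 ELISA read-out of cell-surface CD40 at 24 h in human venular endothelial cell/macrophage co-cultures. Activity fitted in the positive direction against DMSO; parallel SRB staining (560 nm) gauges overt cytotoxicity.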
Compound,outcome,AC50
C=C(C)C(=O)OCCC(F)(F)C(F)(F)C(F)(F)C(F)(F)C(F)(F)C(F)(F)F,inactive,
OCCC(F)(F)C(F)(F)C(F)(F)C(F)(F)C(F)(F)C(F)(F)F,inactive,
NCC(F)(F)C(F)(F)C(F)(F)C(F)(F)C(F)(F)C(F)(F)C(F)(F)F,inactive,24 µM (active)
FC(F)(I)C(F)(F)C(F)(F)C(F)(F)C(F)(F)C(F)(F)I,inactive,
OCCC(F)(F)C(F)(F)C(F)(F)C(F)(F)C(F)(F)C(F)(F)C(F)(F)C(F)(F)F,,46.1 µM (active) and 45.6 µM (active)
C[C@@H]1C[C@H]2[C@@H]3CCC4=CC(=O)C=C[C@]4(C)[C@@]3(F)[C@@H](O)C[C@]2(C)[C@@]1(O)C(=O)COP(=O)(O)O,inactive,13.3 µM (active)

# Read-out: TIMP metallopeptidase inhibitor 2 (TIMP2), TIMP2 (gene 7077)
# Test: BSK_hDFCGF_TIMP2: BioMAP Diversity Plus: hDFCGF Assay for TIMP metallopeptidase inhibitor 2 (TIMP2) Biomarker Activity (AID 2284289)
# Details: primary human foreskin fibroblasts
# Procedure, shortened: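 Primary human foreskin fibroblasts in the hDFCGF system, dosed for 24 h; TIMP-2 level measured by ELISA, fitted in the positive direction against DMSO; cytotoxicity checked in parallel by sulforhodamine B total protein staining.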
Compound,outcome,AC50
C=C(C)C(=O)OCCC(F)(F)C(F)(F)C(F)(F)C(F)(F)C(F)(F)C(F)(F)F,inactive,
OCCC(F)(F)C(F)(F)C(F)(F)C(F)(F)C(F)(F)C(F)(F)F,,52.5 µM (active) and 47 µM (active)
NCC(F)(F)C(F)(F)C(F)(F)C(F)(F)C(F)(F)C(F)(F)C(F)(F)F,inactive,
FC(F)(I)C(F)(F)C(F)(F)C(F)(F)C(F)(F)C(F)(F)I,inactive,5.93 µM (active) and 5.41 µM (active) and 5.49 µM (active)
OCCC(F)(F)C(F)(F)C(F)(F)C(F)(F)C(F)(F)C(F)(F)C(F)(F)C(F)(F)F,,5.95 µM (active) and 16.2 µM (active)
C[C@@H]1C[C@H]2[C@@H]3CCC4=CC(=O)C=C[C@]4(C)[C@@]3(F)[C@@H](O)C[C@]2(C)[C@@]1(O)C(=O)COP(=O)(O)O,inactive,966 nM (active)
